Laboratory results: PubChem BioAssay (Tox21)
Results filed as inconclusive are left out. Active and inactive are the calls of the source. Unless noted, the call rests on the fitted dose curve; in most records, active means well fitted curve in the direction sought with a large enough effect in the repeat runs; inconclusive means weak or mixed curves; inactive means flat fitted curve, though single readings scatter.

Columns and labels:
[1] = qHTS assay to test for compound auto fluorescence at 535 nm (green) in HEK293 cells (AID 720680)
[2] = qHTS assay to test for compound auto fluorescence at 460 nm (blue) in HEK293 cell free culture (AID 720681)
Summary of the method: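 Blue fluorescence (Ex 405/Em 460 nm, triamterene-equivalent) was read immediately after pin transfer of compound or DMSO into medium (DMEM, 10% FBS) without cells.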

[3] = qHTS assay to test for compound auto fluorescence at 535 nm (green) in HEK293 cell free culture (AID 720682)
Summary of the method: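 Each library compound, or DMSO control, is added by pintool to medium alone, comprising DMEM and 10% FBS. Emission at 535 nm following 485 nm excitation is quantified against fluorescein.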

[4] = qHTS assay to test for compound auto fluorescence at 590 nm (red) in HEK293 cell free culture (AID 720683)
Summary of the method: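 Red-channel autofluorescence of compounds in culture medium (DMEM, 10% FBS), no cells, measured at 540/590 nm. Rose Bengal sodium is the reference fluorophore for equivalence.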

[5] = qHTS assay to test for compound auto fluorescence at 590 nm (red) in HepG2 cell free culture (AID 720684)
Summary of the method: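 Steps: dispense MEM/10% FBS medium, no cells; pin compound or DMSO vehicle; read red channel, Ex/Em 540/590 nm. Output given as Rose Bengal sodium equivalents.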

[6] = qHTS assay to test for compound auto fluorescence at 460 nm (blue) in HepG2 cell free culture (AID 720685)
Summary of the method: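 Compound (23 nL) or DMSO pinned into cell-free MEM with 10% FBS; blue fluorescence read at 405/460 nm excitation/emission, expressed as auto-fluorescence equivalency to triamterene.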

[7] = qHTS assay to test for compound auto fluorescence at 535 nm (green) in HepG2 cell free culture (AID 720686)
[8] = qHTS assay to test for compound auto fluorescence at 460 nm (blue) in HepG2 cells (AID 720687)
Summary of the method: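 Blue-channel autofluorescence (Ex/Em 405/460 nm, triamterene-equivalent) was measured after 1 hr compound exposure at 37 C, 5% CO2. Cells were HepG2, plated overnight at 37 C in MEM plus 10% FBS.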

[9] = target: Glucocorticoid receptor (Homo sapiens) (UniProt P04150); assay: qHTS assay to identify small molecule agonists of the glucocorticoid receptor (GR) signaling pathway (AID 720691; active means well fitted activation curve with a large enough effect in the signal ratio in the repeat runs, not every such curve was filed as active; the % refers to the signal ratio)
Summary of the method: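 Reporter read-out: fluorescence intensity following 2 h room-temperature LiveBLAzer B/G FRET substrate loading. Prior step: GR-bla HeLa cells held 4 h, then treated 18 h at 37 C.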

[10] = target: Glucocorticoid receptor (Homo sapiens) (UniProt P04150); assay: qHTS assay to identify small molecule antagonists of the glucocorticoid receptor (GR) signaling pathway (AID 720692; active means well fitted inhibition curve with a large enough effect in the signal ratio in the repeat runs, not every such curve was filed as active; the % refers to the signal ratio; further: potency means the concentration at half of the fitted maximal effect)
Summary of the method: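 Dexamethasone (5 nM final) stimulated a stably integrated GRE-beta-lactamase reporter in HeLa cells during 18 h co-incubation with compounds; signal was quantified as fluorescence intensity of B/G FRET substrate after 2 h.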
On the % scale 0 is the no-effect control and ±100 the full control effect.

Glucocorticoid receptor (Homo sapiens), sequence (P04150 whole entry, looked up): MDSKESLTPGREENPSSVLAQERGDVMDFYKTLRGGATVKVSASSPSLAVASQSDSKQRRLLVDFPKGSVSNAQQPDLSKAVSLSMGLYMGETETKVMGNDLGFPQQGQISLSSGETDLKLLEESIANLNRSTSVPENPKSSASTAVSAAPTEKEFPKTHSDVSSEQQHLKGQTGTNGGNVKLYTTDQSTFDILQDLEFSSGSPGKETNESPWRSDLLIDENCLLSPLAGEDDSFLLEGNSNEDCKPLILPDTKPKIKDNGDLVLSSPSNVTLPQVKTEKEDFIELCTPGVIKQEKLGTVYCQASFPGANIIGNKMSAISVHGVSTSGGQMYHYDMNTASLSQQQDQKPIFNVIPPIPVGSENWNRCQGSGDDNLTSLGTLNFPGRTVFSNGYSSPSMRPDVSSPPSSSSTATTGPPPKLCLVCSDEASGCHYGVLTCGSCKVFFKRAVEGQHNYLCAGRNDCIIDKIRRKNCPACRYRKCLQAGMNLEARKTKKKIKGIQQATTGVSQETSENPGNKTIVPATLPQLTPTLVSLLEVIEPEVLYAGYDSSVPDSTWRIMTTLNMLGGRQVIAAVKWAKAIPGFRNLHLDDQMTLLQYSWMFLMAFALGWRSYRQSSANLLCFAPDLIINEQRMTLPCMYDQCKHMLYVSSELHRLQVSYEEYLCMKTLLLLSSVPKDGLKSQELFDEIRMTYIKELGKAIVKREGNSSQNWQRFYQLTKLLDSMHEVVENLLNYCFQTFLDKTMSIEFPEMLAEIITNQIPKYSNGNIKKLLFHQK

COc1ccc2c(c1OC)CN1CCc3cc4c(cc3C1C2)OCO4 (configuration not stated)
inactive: fluorescence, % of fluorescein [1] -0.0571% [at 18.6 µM] | fluorescence, % of fluorescent control [2] 0.288% [at 18.6 µM] | activity change [3] -0.0423% [at 18.6 µM] | fluorescence, % of fluorescent control [4] 0.155% [at 18.6 µM] | fluorescence, % of Rose Bengal [5] -0.268% [at 18.6 µM] | fluorescence, % of fluorescent control [6] -0.0388% [at 18.6 µM] | fluorescence, % of fluorescein control [7] 0.0175% [at 18.6 µM] | fluorescence, % of fluorescent control [8] 0.229% [at 18.6 µM] | outcome [9] | Potency [10]

O=C(N[C@H]1CN2CCC1CC2)c1cc2ccoc2cn1
inactive: outcome [1] | outcome [2] | outcome [3] | outcome [4] | outcome [5] | outcome [6] | outcome [7] | outcome [8] | outcome [9] | Potency [10]

ClC(Br)Br
inactive: outcome [1] | outcome [2] | outcome [3] | outcome [4] | outcome [5] | outcome [6] | outcome [7] | outcome [8] | outcome [9] | Potency [10]

O=C(Cc1ccccc1)OCc1ccccc1
inactive: outcome [1] | outcome [2] | outcome [3] | outcome [4] | outcome [5] | outcome [6] | outcome [7] | outcome [8] | outcome [9] | Potency [10]

BrCCCCCCBr
inactive: outcome [1] | outcome [2] | outcome [3] | outcome [4] | outcome [5] | outcome [6] | outcome [7] | outcome [8] | outcome [9] | Potency [10]

CCCSC(=O)Cl
inactive: outcome [1] | outcome [2] | outcome [3] | outcome [4] | outcome [5] | outcome [6] | outcome [7] | outcome [8] | outcome [9] | Potency [10]

CCC/C(=N\OCC)C1=C(O)CC(CC(C)SCC)CC1=O (configuration not stated)
inactive: outcome [1] | outcome [2] | outcome [3] | outcome [4] | outcome [5] | outcome [6] | outcome [7] | outcome [8] | outcome [9] | Potency [10]

CC(CC(C#N)(c1ccccc1)c1ccccc1)N(C)C (configuration not stated)
inactive: outcome [1] | outcome [2] | outcome [3] | outcome [4] | outcome [5] | outcome [6] | outcome [7] | outcome [8] | outcome [9] | Potency [10]

COP(=S)(OC)Oc1c(Cl)cc(C)cc1Cl
inactive: outcome [1] | outcome [2] | outcome [3] | outcome [4] | outcome [5] | outcome [6] | outcome [7] | outcome [8] | outcome [9] | Potency [10]

CCOP(=S)(Oc1cnc(C(C)(C)C)nc1)OC(C)C (configuration not stated)
inactive: outcome [1] | outcome [2] | outcome [3] | outcome [4] | outcome [5] | outcome [6] | outcome [7] | outcome [8] | outcome [9] | Potency [10]

ClC(Cl)C(Cl)Cl
inactive: outcome [1] | outcome [2] | outcome [3] | outcome [4] | outcome [5] | outcome [6] | outcome [7] | outcome [8] | outcome [9] | Potency [10]

CCCSP(=S)(OCC)Oc1ccc(Cl)cc1Cl (configuration not stated)
inactive: outcome [1] | outcome [2] | outcome [3] | outcome [4] | outcome [5] | outcome [6] | outcome [7] | outcome [8] | outcome [9] | Potency [10]

CC(C)CC#N
inactive: outcome [1] | outcome [2] | outcome [3] | outcome [4] | outcome [5] | outcome [6] | outcome [7] | outcome [8] | outcome [9] | Potency [10]

CCc1cc2c(s1)-n1c(C)nnc1CN=C2c1ccccc1Cl
active: Potency [10] 19 µM
inactive: outcome [1] | outcome [2] | outcome [3] | outcome [4] | outcome [5] | outcome [6] | outcome [7] | outcome [8] | outcome [9]

C[C@]12CC[C@H]3[C@@H](CC=C4C[C@@H](O)CC[C@@]43C)[C@@H]1CC[C@@H]2O
active: Potency [10] 6.01 µM
inactive: outcome [1] | outcome [2] | outcome [3] | outcome [4] | outcome [5] | outcome [6] | outcome [7] | outcome [8] | outcome [9]

CNC(=O)Oc1cccc(C(C)C)c1
inactive: outcome [1] | outcome [2] | outcome [3] | outcome [4] | outcome [5] | outcome [6] | outcome [7] | outcome [8] | outcome [9] | Potency [10]

O=C1CN=C(c2ccccc2)c2cc([N+](=O)[O-])ccc2N1
inactive: outcome [1] | outcome [2] | outcome [3] | outcome [4] | outcome [5] | outcome [6] | outcome [7] | outcome [8] | outcome [9] | Potency [10]

CNC(=O)Oc1ccccc1C1OCCO1
inactive: outcome [1] | outcome [2] | outcome [3] | outcome [4] | outcome [5] | outcome [6] | outcome [7] | outcome [8] | outcome [9] | Potency [10]

CNC(=O)N(C)c1nc2ccccc2s1
inactive: outcome [1] | outcome [2] | outcome [3] | outcome [4] | outcome [5] | outcome [6] | outcome [7] | outcome [8] | outcome [9] | Potency [10]

C#CCN1C(=O)COc2cc(F)c(N3C(=O)C4=C(CCCC4)C3=O)cc21
inactive: outcome [1] | outcome [2] | outcome [3] | outcome [4] | outcome [5] | outcome [6] | outcome [7] | outcome [8] | outcome [9] | Potency [10]

CN(C)CCc1ccc(O)cc1
inactive: outcome [1] | outcome [2] | outcome [4] | outcome [5] | outcome [6] | outcome [7] | outcome [8]

CC(Cl)(Cl)[N+](=O)[O-]
inactive: outcome [1] | outcome [2] | outcome [3] | outcome [4] | outcome [5] | outcome [6] | outcome [7] | outcome [8] | outcome [9] | Potency [10]

CCCCOP(=O)(O)OCCCC
inactive: outcome [1] | outcome [2] | outcome [3] | outcome [4] | outcome [5] | outcome [6] | outcome [7] | outcome [8] | outcome [9] | Potency [10]
